Inconclusive results are not listed. Calls of active or inactive are those of the source. Unless noted, calls come from the whole dose curve.
Columns and labels:
[1] = qHTS for Inhibitors of the Functional Ribonucleoprotein Complex (vRNP) of Lassa (LASV) Arenavirus: LASV Primary Screen - GLuc reporter signal (AID 1347082; calls by dose curve; tested in HEK293 reporter line; note: nearly all actives have a fitted effect of over 60% in size)
[2] = qHTS for Inhibitors of the Functional Ribonucleoprotein Complex (vRNP) of Lassa (LASV) Arenavirus: Viability assay - alamar blue signal for LASV Primary Screen (AID 1347083; calls by dose curve; tested in HEK293 reporter line; note: nearly all actives have a fitted effect of over 80% in size)
[3] = qHTS for Inhibitors of the Functional Ribonucleoprotein Complex (vRNP) of Lymphocytic Choriomeningitis Arenaviruses (LCMV): Viability assay - alamar blue signal for LCMV Primary Screen (AID 1347085; calls by dose curve; tested in HEK293 reporter line; note: nearly all actives have a fitted effect of over 80% in size)
[4] = target: Nucleoprotein (Lymphocytic choriomeningitis virus (strain Armstrong)) (UniProt P09992); experiment: qHTS for Inhibitors of the Functional Ribonucleoprotein Complex (vRNP) of Lymphocytic Choriomeningitis Arenaviruses (LCMV): LCMV Primary Screen - GLuc reporter signal (AID 1347086); note: nearly all actives have a fitted effect of over 70% in size
Sequence of Nucleoprotein (Lymphocytic choriomeningitis virus (strain Armstrong)) (P09992 whole entry, looked up): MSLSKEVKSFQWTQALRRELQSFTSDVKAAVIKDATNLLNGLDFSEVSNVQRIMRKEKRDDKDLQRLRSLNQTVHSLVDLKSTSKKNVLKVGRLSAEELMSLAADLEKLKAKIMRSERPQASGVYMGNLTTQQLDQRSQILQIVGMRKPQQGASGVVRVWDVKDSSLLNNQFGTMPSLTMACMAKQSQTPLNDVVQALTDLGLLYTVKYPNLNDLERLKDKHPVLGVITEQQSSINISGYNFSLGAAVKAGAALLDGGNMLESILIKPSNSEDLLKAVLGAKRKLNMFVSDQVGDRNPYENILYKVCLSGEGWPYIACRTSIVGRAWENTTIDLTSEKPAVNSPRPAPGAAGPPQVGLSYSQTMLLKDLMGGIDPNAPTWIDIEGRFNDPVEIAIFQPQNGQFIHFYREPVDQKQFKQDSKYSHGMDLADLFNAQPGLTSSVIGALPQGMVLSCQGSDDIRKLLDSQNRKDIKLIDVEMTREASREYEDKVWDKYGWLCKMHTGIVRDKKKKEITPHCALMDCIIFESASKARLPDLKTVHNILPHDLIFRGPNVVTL

Measured: Potency
Note: series mostly up to about 57 µM.

Nc1c2c(nc3ccccc13)CCCC2
inactive: [1] | [2] | [3] | [4]

O=c1ccc2ccccc2o1
inactive: [1] | [2] | [3] | [4]

O=C(CCCCC(=O)Nc1c(I)cc(I)c(C(=O)O)c1I)Nc1c(I)cc(I)c(C(=O)O)c1I
inactive: [1] | [2] | [3] | [4]

CCN(CC)CCN
inactive: [1] | [2] | [3] | [4]

CN1CCC(OC(c2ccccc2)c2ccccc2)CC1
inactive: [1] | [2] | [3] | [4]

CN(C)CCCN1c2ccccc2Sc2ccccc21
inactive: [1] | [2] | [3] | [4]

Cc1ccc(C(C)OC(=O)C2(C)CCC(C(=O)O)C2(C)C)cc1 (stereo not given)
inactive: [1] | [2] | [3] | [4]

CN(C)CCN(Cc1cccs1)c1ccccn1
inactive: [1] | [2] | [3] | [4]

CC(=O)/C=C/C=C1/C2CCC(C2)C1(C)C (stereo not given)
inactive: [1] | [2] | [3] | [4]

CCOC(=O)c1ccc(NC(=O)CN2CCCCC2)cc1
inactive: [1] | [2] | [3] | [4]

CCCCCC1Nc2cc(C(F)(F)F)c(S(N)(=O)=O)cc2S(=O)(=O)N1 (stereo not given)
inactive: [1] | [2] | [3] | [4]

CCCN(CCC)C(=O)C(CCC(=O)O)NC(=O)c1ccccc1 (stereo not given)
inactive: [1] | [2] | [3] | [4]

Cc1cc(C(C)(C)C)c(O)c(C(C)(C)C)c1
inactive: [1] | [2] | [3] | [4]

CCN(CC)CCOC(=O)C(Cc1cccc2ccccc12)CC1CCCO1 (stereo not given)
inactive: [1] | [2] | [3] | [4]

CC(C)(C)C(=O)NCCCC(=O)O
inactive: [1] | [2] | [3] | [4]

Nc1nc2ncc(CNc3ccc(C(=O)N[C@@H](CCC(=O)O)C(=O)O)cc3)nc2c(=O)[nH]1
inactive: [1] | [2] | [3] | [4]

Cc1cc(NC(=O)C2=C(O)c3ccccc3S(=O)(=O)N2C)no1
inactive: [1] | [2] | [3] | [4]

CC(C)C(=O)Nc1cccc(C2CN3CCSC3=N2)c1 (stereo not given)
inactive: [1] | [2] | [3] | [4]

CCN1C(=O)c2ccccc2C1Nc1ccc(OCCN2CCCCC2)cc1 (stereo not given)
inactive: [1] | [2] | [3] | [4]

CCCOC(=O)c1ccc(N)cc1
inactive: [1] | [2] | [3] | [4]

NCCNC(=O)c1ccc(Cl)cn1
inactive: [1] | [2] | [3] | [4]

CCCCCC(=O)O[C@]1(C(C)=O)CC[C@H]2[C@@H]3CCC4=CC(=O)CC[C@]4(C)[C@H]3CC[C@@]21C
inactive: [1] | [2] | [3] | [4]

CC(C)Cc1ccc(C(C)C(=O)OCc2ccccn2)cc1 (stereo not given)
inactive: [1] | [2] | [3] | [4]

Oc1ccc(Cl)cc1Cc1cc(Cl)ccc1O
inactive: [1] | [2] | [3] | [4]

CN1CCN(C2=Nc3ccccc3Sc3ccc(Cl)cc32)CC1
inactive: [1] | [2] | [3] | [4]

C#C[C@]1(O)CC[C@H]2[C@@H]3[C@H](C)CC4=C(CCC(=O)C4)[C@H]3CC[C@@]21C
inactive: [1] | [2] | [3] | [4]

CCCCC1C(=O)N(c2ccccc2)N(c2ccc(O)cc2)C1=O (stereo not given)
inactive: [1] | [2] | [3] | [4]

NC(=O)c1ncn([C@@H]2O[C@H](CO)[C@@H](O)[C@H]2O)c1N
inactive: [1] | [2] | [3] | [4]

CS(=O)(=O)c1ccc(-c2cn3ccccc3n2)cc1
inactive: [1] | [2] | [3] | [4]

CCCCCCCCCCCCCCCCCCOCC(O)CO (stereo not given)
inactive: [1] | [2] | [3] | [4]

Cc1cc(O)c(C)c(C)c1O
inactive: [1] | [2] | [3] | [4]

CC(C)(C)c1ccc(C(=O)CCCN2CCC(OC(c3ccccc3)c3ccccc3)CC2)cc1
inactive: [1] | [2] | [3] | [4]

CC(C)(Cc1c[nH]c2ccccc12)NCC(O)COc1ccccc1C#N (stereo not given)
inactive: [1] | [2] | [3] | [4]

O=C(O)CCNC(=O)c1ccccc1
inactive: [1] | [2] | [3] | [4]

C=CCc1cc(OC)c(O)c(C(=O)NCCO)c1
inactive: [1] | [2] | [3] | [4]

Nc1c2c(nc3ccccc13)CCCC2O (stereo not given)
inactive: [1] | [2] | [3] | [4]

OCc1ccccc1O
inactive: [1] | [2] | [3] | [4]

Nc1ccc(C(=O)NCC(=O)O)cc1
inactive: [1] | [2] | [3] | [4]

C[N+](C)(C)CCOC(=O)CCC(=O)OCC[N+](C)(C)C
inactive: [1] | [2] | [3] | [4]

C#C[C@]1(O)CC[C@H]2[C@@H]3CCC4=CC(=O)CC[C@@H]4[C@H]3CC[C@@]21C
inactive: [1] | [2] | [3] | [4]

CN1CCN(c2cc3c(nn2)Oc2ccccc2N3C)CC1
inactive: [1] | [2] | [3] | [4]

OC[C@@H](O)[C@H](O)[C@H](O)[C@@H](O)CO
inactive: [1] | [2] | [3] | [4]

COc1ccc(-c2cc(C(F)F)nn2-c2ccc(S(N)(=O)=O)cc2)cc1F
inactive: [1] | [2] | [3] | [4]

CC(=O)NC(Cc1ccccc1)C(=O)O (stereo not given)
inactive: [1] | [2] | [3] | [4]

O=C1OC(OC(=O)c2cccnc2Nc2cccc(C(F)(F)F)c2)c2ccccc21 (stereo not given)
inactive: [1] | [2] | [3] | [4]

O=C1NCN(c2ccccc2)C12CCN(CCCC(c1ccc(F)cc1)c1ccc(F)cc1)CC2
inactive: [1] | [2] | [3] | [4]

CCN(CC)C(=O)c1cccc(C)c1
inactive: [1] | [2] | [3] | [4]

Fc1ccc(C(c2ccc(F)cc2)N2CCNCC2)cc1
inactive: [1] | [2] | [3] | [4]

CN(C)CCN1C(=O)c2ccccc2N(C)c2ccccc21
inactive: [1] | [2] | [3] | [4]

CN1CCCCC1CCN1c2ccccc2Sc2ccc(S(C)=O)cc21 (stereo not given)
inactive: [1] | [2] | [3] | [4]

C[C@H](N)C(=O)N[C@@H](C)C(=O)NC1[C@H]2CN(c3nc4c(cc3F)c(=O)c(C(=O)O)cn4-c3ccc(F)cc3F)C[C@@H]12 (stereo not given in full)
inactive: [1] | [2] | [3] | [4]

O=C1CC2(CCCC2)CC(=O)N1CCCCN1CCN(c2ncccn2)CC1
inactive: [1] | [2] | [3] | [4]

Cc1cc(C(C)(C)C)cc(C)c1CC1=NCCN1
inactive: [1] | [2] | [3] | [4]

CCC(=O)Nc1ccc(O)cc1
inactive: [1] | [2] | [3] | [4]

CCN(CC)CCOCCOC(=O)C1(c2ccccc2)CCCC1
inactive: [1] | [2] | [3] | [4]

CC(=O)OC[C@H]1O[C@@](COC(C)=O)(O[C@H]2O[C@H](COC(C)=O)[C@@H](OC(C)=O)[C@H](OC(C)=O)[C@H]2OC(C)=O)[C@@H](OC(C)=O)[C@@H]1OC(C)=O
inactive: [1] | [2] | [3] | [4]

C#CCN(C)Cc1ccccc1
inactive: [1] | [2] | [3] | [4]

Nc1ccc(S(=O)(=O)Nc2nccs2)cc1
inactive: [1] | [2] | [3] | [4]

CCCCCCCCCCCCOS(=O)(=O)O
inactive: [1] | [2] | [3] | [4]

CC(C)OC(=O)C(C(=O)OC(C)C)=C1SC=CS1
inactive: [1] | [2] | [3] | [4]
